Only some compounds are listed: those with a hit (about 15% of all), similar ones and a draw of the others.
DT40 TDP1 no CPT – qHTS for Inhibitors of human tyrosyl-DNA phosphodiesterase 1 (TDP1): qHTS in cells in absence of CPT. AID 686978, 2013. Potency, µM (highest dose often 46.2 µM), for the others: top-dose activity change, negative = growth inhibition, most hits filed as inhibitors. DT40 Tdp1-/- hTDP1 cells, no CPT, ATP luminescence, 48 h. hit rate 15% among 420,000; note: nearly all actives have a fitted effect of over 55% in size
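Cells were dispensed at 400 per well, compounds added by pin tool, plates incubated ≥48 hr at 37 °C, then CellTiter-Glo added for 30 min at room temperature before luminescence reading. Line: DT40 Tdp1-/- complemented with hTDP1; camptothecin omitted.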
ELG1 repair inh – ELG1-dependent DNA repair inhibition; HEK293T ELG1-luciferase reporter, luminescence, 16 h; DNA damage induced by 5-fluorouridine; Potency, µM (highest dose often 46.1 µM), for inactives: at the highest dose activity change, negative = inhibition, actives largely listed as inhibitors; hit rate 2.3% among 330,000; note: nearly all actives have a fitted effect of over 55% in size
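Luminescence from the luciferase reporter, measured 30 min after ONE-Glo reagent at room temperature, was the read-out. Beforehand, 2,000 cells per well were exposed for 16 hr at 37 °C to 5-fluorouridine together with compound or vehicle.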
12-LOX inh – ALOX12 (human) lipoxygenase inhibition; P18054; purified 12hLO, xylenol orange hydroperoxide absorbance; Potency, µM (titrated, usually from 108 µM), for the others: at the highest dose activity change, negative = inhibition, actives largely listed as inhibitors; hit rate 1.1% among 580,000; AID 1671190
Target sequence (P18054 whole entry, looked up): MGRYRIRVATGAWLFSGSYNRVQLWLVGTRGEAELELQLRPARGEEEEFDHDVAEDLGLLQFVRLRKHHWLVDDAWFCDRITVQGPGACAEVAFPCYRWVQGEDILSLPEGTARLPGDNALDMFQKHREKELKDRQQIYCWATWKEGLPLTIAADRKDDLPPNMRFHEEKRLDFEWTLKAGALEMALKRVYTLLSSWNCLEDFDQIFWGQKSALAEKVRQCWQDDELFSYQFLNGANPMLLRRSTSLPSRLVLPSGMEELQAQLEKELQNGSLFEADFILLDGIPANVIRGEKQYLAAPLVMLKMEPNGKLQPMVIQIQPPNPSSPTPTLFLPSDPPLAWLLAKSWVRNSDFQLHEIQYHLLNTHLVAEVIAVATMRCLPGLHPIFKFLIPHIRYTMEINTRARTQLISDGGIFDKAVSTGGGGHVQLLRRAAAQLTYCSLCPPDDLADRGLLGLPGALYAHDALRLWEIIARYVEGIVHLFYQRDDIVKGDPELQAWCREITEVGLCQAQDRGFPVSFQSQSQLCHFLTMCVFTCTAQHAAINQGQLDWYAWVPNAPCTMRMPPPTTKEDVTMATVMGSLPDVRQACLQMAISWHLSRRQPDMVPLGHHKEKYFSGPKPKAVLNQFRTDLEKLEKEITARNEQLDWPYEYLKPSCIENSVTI
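Purified human 12hLO at 150 nM in 25 mM Hepes, 0.01% Triton X-100, pH 7.0, preincubated 15 min at room temperature with compound. Reaction started with 40 uM arachidonic acid, 30 min at room temperature. Hydroperoxide measured by Fe-xylenol orange, 573/405 nm absorbance ratio.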
DT40 TDP1 CPT – growth inhibition of DT40 Tdp1-/-;hTDP1 cells with camptothecin (screen for TDP1 inhibitors). hit rate 12% among 420,000. Potency, µM (doses to about 46.2 µM), without a hit: at the highest dose activity change, negative = growth inhibition, most hits filed as inhibitors. chicken DT40 Tdp1-/-;hTDP1 cells + 20 nM CPT, ATP luminescence, 48 h. AID 686979; note: nearly all actives have a fitted effect of over 55% in size
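Chicken DT40 Tdp1-/- cells stably complemented with human TDP1 were seeded at 400 cells/well in medium containing 20 nM camptothecin, exposed to pin-transferred compounds, and grown at 37 °C for at least 48 hr. Viability was read as ATP luminescence.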
VP16 counter – counter-screen for ROR gamma inhibitors: Gal4-VP16 reporter | Drosophila S2 Gal4-VP16 UAS-luciferase, luminescence, 20 h | Potency, µM (doses to about 53.6 µM), for the others: at the highest dose activity, negative = inhibition, usual class: inhibitors | hit rate 3.5% among 310,000 | AID 2546;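 note: Gal4-VP16 expression switched on by copper sulfate through the metallothionein promoter; nearly all actives have a fitted effect of over 50% in size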
RORg inh – ROR gamma (mouse) transcription inhibition; P51450; Drosophila S2 Gal4-RORgamma UAS-luciferase reporter, 20 h; Potency, µM (series often up to 53.6 µM), inactives show top-dose activity change, negative = inhibition, usual class: inhibitors; hit rate 5.4% among 310,000; AID 2551; note: nearly all actives have a fitted effect of over 60% in size
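Luciferase reporter read in Schneider cells carrying Gal4-RORγ (mouse) and UAS-Photinus luciferase; cells given compound 1 h before 700 uM copper sulfate induction, then incubated 20 h at ambient temperature.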
The depositor's hits bear a star; ! = not active in a repeat; [ ] = another dose, or the depositor's remark. Calls come from the whole dose curve; as a rule, active = well fitted curve in the direction sought with a large enough effect; inconclusive = small, poorly fitted or top-dose-only effect, or another doubt; inactive = no such curve, though single readings can be large; an effect the other way counts as inactive or inconclusive. % is set by controls: 0 for no effect and ±100 for the full control effect; potency is the fitted concentration of half-maximal effect.

What do the screens show for `CC1(C)CC2CC(C)(CN2C(=O)COC(=O)c2ccc(Cl)c(N)c2)C1` (configuration not stated)?
DT40 TDP1 no CPT: inconclusive; ELG1 repair inh: -3.8%; 12-LOX inh: -6.2%; DT40 TDP1 CPT: -11.0%; VP16 counter: 5.5%; RORg inh: -15.3%

How did COc1ccc2c(c1)cc(C(=O)Nc1cccc(Cl)c1)n2C do in these assays?
12-LOX inh: -1.2%

What do the screens show for `CN(CC(=O)Nc1ccc(Cl)c(Cl)c1)C(=O)c1ccccc1SCC(=O)N1CCCC1`?
DT40 TDP1 no CPT: 23.1µM*; 12-LOX inh: -29.7%; DT40 TDP1 CPT: inconclusive

How did COc1ccc(C(=O)c2nc3c(n2O)CCCCC3)cc1 do in these assays?
DT40 TDP1 no CPT: -7.6%; ELG1 repair inh: inconclusive; 12-LOX inh: inconclusive; DT40 TDP1 CPT: -10.9%; VP16 counter: 11.1%; RORg inh: -3.0%

How did O=C(/C=C/c1ccccc1)c1ccc2ccccc2c1O do in these assays?
12-LOX inh: -3.7%

Results for CCN1CCN(Cc2ccc(NC(=O)c3ccc(C)c(NC(=O)c4cccc(-c5cn[nH]c(=O)c5)c4)c3)cc2C(F)(F)F)CC1 ?
DT40 TDP1 no CPT: 16.4µM*; ELG1 repair inh: inconclusive; DT40 TDP1 CPT: inconclusive; VP16 counter: -1.9%; RORg inh: -10.1%

What do the screens show for `Cc1ccc2[nH]cc(CCNC(=O)c3cccc(F)c3)c2c1`?
12-LOX inh: -4.6%

How did CC1(C)Cc2nc3sc4c(=O)n(CC(=O)NCc5ccco5)cnc4c3cc2CO1 do in these assays?
DT40 TDP1 no CPT: 8.2µM*; ELG1 repair inh: inconclusive; 12-LOX inh: -6.7%; DT40 TDP1 CPT: 4.61µM*; VP16 counter: 1.1%; RORg inh: inconclusive

Results for Cc1nc2ccc(NS(=O)(=O)c3c(F)cc(F)cc3Br)cc2s1 ?
DT40 TDP1 no CPT: 6.51µM*; ELG1 repair inh: -10.6%; 12-LOX inh: -19.5%; DT40 TDP1 CPT: inconclusive

What do the screens show for `CS(=O)(=O)c1ccc(CN2C[C@@H]3OCC(=O)N(c4ccccc4)[C@@H]3C2)cc1`?
12-LOX inh: -7.1%[176 µM]

How did O=C1NCC2(CCN(Cc3cccnc3)CC2)Oc2ccccc21 do in these assays?
12-LOX inh: 3.2%[6.33 µM]

What do the screens show for `COc1ccccc1Oc1ccc(S(=O)(=O)N2CCOCC2)cc1S(=O)(=O)N1CCOCC1`?
DT40 TDP1 no CPT: -20.9%; ELG1 repair inh: 3.2%; 12-LOX inh: -1.2%; DT40 TDP1 CPT: 7.5%; VP16 counter: 13.4%; RORg inh: 27.4%

Results for COc1ccc(Cn2ccc3nc(C)c(C(=O)N4CCN(c5ccccc5)CC4)cc3c2=O)cc1 ?
DT40 TDP1 no CPT: -6.7%; 12-LOX inh: 11.1%; DT40 TDP1 CPT: 2.9%

What do the screens show for `Cc1cc(C)c(C)c(C(=O)c2ccccc2C(=O)O)c1C`?
DT40 TDP1 no CPT: 3.26µM*; ELG1 repair inh: 2.0%; 12-LOX inh: 0.4%; DT40 TDP1 CPT: 3.66µM*; VP16 counter: -11.7%; RORg inh: 15.2%

What do the screens show for `CN(C)c1ccc(-c2nc(NCCc3cnc[nH]3)c3ccccc3n2)cc1`?
DT40 TDP1 no CPT: inconclusive; 12-LOX inh: -0.9%; DT40 TDP1 CPT: 13µM*; VP16 counter: inconclusive; RORg inh: inconclusive

Results for CCOc1ccc(CCNC(=O)c2ccc3ccccc3n2)cc1OCC ?
DT40 TDP1 no CPT: 8.2µM*; ELG1 repair inh: 9.6%; 12-LOX inh: 80.3%; DT40 TDP1 CPT: 18.4µM*; VP16 counter: 28.0%; RORg inh: 14.8%

How did COC(=O)c1ccc(NS(=O)(=O)c2ccc3[nH]c4c(c3c2)CCCC4)cc1 do in these assays?
DT40 TDP1 no CPT: 6.51µM*; 12-LOX inh: inconclusive; DT40 TDP1 CPT: inconclusive
